# PubChem BioAssay
# Values without a mark were called inactive. The source made the active and inactive calls. Unless noted, how the calls were made is not given here.
# Assay: P. aeruginosa biofilm formation inhibitors, primary screen, PAO1 strain, BacTiter-Glo luminescence, LB-PBS (AID 1144)
# Conditions: 12 h, higher = more signal
row,Compound,z-score
1,CCc1cccc(NC(=O)O[C@H]2[C@H](OC(=O)Nc3ccc4c(c3)OCO4)[C@@H](OC(=O)Nc3ccc4c(c3)OCO4)[C@@H](OC)O[C@@H]2CO)c1,-1.21
2,CCOC(=O)C[C@H]1[C@H](OC(=O)c2cc3ccccc3oc2=O)[C@@H](NC(=O)c2ccc3ccccc3n2)c2cc(OCCCO)ccc2N1C(=O)c1ccccc1,0.287
3,CCN1C(=O)[C@H]2[C@H]3[C@H](O)[C@H](O)CC(=NOCC=C(C)CCC=C(C)C)[C@H]3CC[C@H]2C1=O,-0.805
4,O=C1[C@H]2[C@H]3[C@H](O)[C@H](O)CC(=NOCc4ccccc4)[C@@H]3CC[C@H]2C(=O)N1C1CCCCC1,0.774
5,CC(C)=CCCC(C)=CCON=C1[C@H]2CCn3c(=O)n(Cc4cc5c(cc4Cl)OCO5)c(=O)n3[C@H]2[C@H](O)[C@@H]2O[C@H]12,0.138
6,CCCNC(=O)OC[C@H]1O[C@H](CCON=C[C@@H](OC)[C@H](C)C=CCC(=O)OC)C=C[C@@H]1Oc1ccc(OC)cc1,1.18
7,COC(=O)[C@H](C)NC(=O)[C@@H](C)CO,0.06
8,C=CCOC(=O)[C@H]1[C@@H]2C(=O)O[C@@H](c3ccccc3)[C@@H](c3ccccc3)N2[C@@H](c2ccc(OCCOC(=O)[C@H]3C[C@H]4C(=O)N5CCC[C@H]5C(=O)N4[C@H]3c3cccc(OCCO)c3)cc2)[C@]12C(=O)Nc1ccc(I)cc12,-0.315
9,CCCCC(=C=CC[C@H](O)c1ccccc1OCCO)C[C@H](O)COCc1ccccc1,1.44
10,COc1ccc(-c2ccc3c(n2)CCCN3CC(O)CN2CCCc3nc(C)c(C)cc32)cc1 (configuration not stated),-0.0522
11,C[C@H]1Cc2c(-c3ccccc3)nc3c(c2CO1)CN(CCOc1ccccc1)CC3,-0.888

# Assay: CREB reporter modulators without forskolin, primary screen, cell-based, PC12, CRE-LacZ reporter, unstimulated (AID 1145)
# Conditions: no forskolin, luminescence, 4.5 h, higher = more signal, called active from +8 up or from −8 down
row,Compound,z-score
1,C=CC[C@@H]1C=C[C@H](ON=C2c3cc(OC)ccc3O[C@H](c3cccc(OC)c3)[C@H]2O)[C@@H](CO)O1,5.59
2,COCCOC(=O)N1C(=O)[C@@]2(c3cc(C#CCNC(N)=O)ccc31)[C@H](c1ccc(O)cc1)N1[C@H](c3ccccc3)[C@H](c3ccccc3)OC(=O)[C@H]1[C@@H]2C(=O)N1CCCCCCC1,-1.57
3,CC(C)(C)N1C(=O)[C@H]2[C@H]3[C@H](O)[C@H](O)CC(=NOCc4ccccc4)[C@@H]3CC[C@H]2C1=O,0.16
4,O=C1C[C@]2(c3ccc([N+](=O)[O-])cc3)C(=O)N(CCN3CCOCC3)c3cc(CO)ccc3[C@H]2N1CC12CC3CC(CC(C3)C1)C2,0.324
5,CC[C@@H](c1ccccc1)n1c(=O)n2n(c1=O)[C@H]1[C@H](O)[C@@H]3O[C@@H]3C(=NOCC(C)C)[C@H]1CC2,0.786
6,O=C1[C@H]2[C@H]3[C@H](O)[C@H](O)CC(=NO[C@@H]4O[C@H](CO)[C@@H](O)[C@H](O)[C@H]4O)[C@@H]3CC[C@H]2C(=O)N1Cc1ccc2c(c1)OCO2,0.245
7,CC(C)=C1C(=O)C(c2ccccc2)=C2CN3C(=O)N(CCc4ccccc4)C(=O)[C@]3(Cc3ccc(F)cc3)[C@H]21,0.576
8,CO[C@@H]1COC(=O)CCC[C@@H](C)[C@H](OC)COC(=O)[C@H](Cc2ccccc2)NC(=O)CC=C[C@H]1C,0.0897
9,Cc1ccc(F)cc1S(=O)(=O)N[C@@H]1CCN(Cc2ccc(CC(C)C)cc2)C1,-0.683
10,CC(C)[Si]1(C(C)C)O[C@@H](c2ccccc2)c2cc(C3CC3)nc(-c3ccccc3)c21,-0.258
11,COC(=O)[C@@]1(Cc2ccc(F)cc2)[C@H]2c3cc(C(=O)N(C)C)n(Cc4ccc(OC)c(OC)c4)c3C[C@H]2CN1C(=O)c1ccccc1,0.194
12,CCOC(=O)CCN1C(=O)[C@H]2[C@H]3[C@H](O)C=CC(=O)[C@@H]3CC[C@H]2C1=O,-0.115
13,C[C@H](c1ccccc1)N1C(=O)[C@H]2[C@@H]3C(=CC[C@H]2C1=O)C(=O)[C@H]1O[C@H]1[C@H]3O,0.699
14,CS(=O)(=O)CCOC(=O)C1=CC(CCCO)=CC(c2cccs2)N(Cc2cccc(OC(F)(F)F)c2)C=C1C(=O)OCCS(C)(=O)=O (configuration not stated),4.08
15,O=C1[C@H]2[C@H]3[C@H](O)[C@H](O)CC(=NO[C@@H]4O[C@H](CO)[C@@H](O)[C@H](O)[C@H]4O)[C@H]3CC[C@H]2C(=O)N1Cc1ccc2c(c1)OCO2,0.525
16,Cc1cc2c(nc1C)CCCN2CC(C)ON=C1[C@H]2CCn3c(=O)n(-c4ccccc4)c(=O)n3[C@H]2[C@H](O)[C@@H]2O[C@H]12 (some centres not stated),0.415
17,Cc1cc(C)c(-c2cc([C@H](C)ON=C3[C@H]4CCn5c(=O)n(-c6ccccc6)c(=O)n5[C@H]4[C@H](O)[C@@H]4O[C@H]34)on2)c(C)c1,0.229
18,COc1ccc([Si](C)(C)[C@@H]2[C@@H](CCO)O[C@]3(C(=O)N(Cc4ccc(NC(C)=O)cc4)c4ccccc43)[C@H]2C)cc1,3.57

row,Compound,z-score
1,c1ccc(C2NCCc3c2[nH]c2ccccc32)cc1 (configuration not stated),-0.253
2,CC(=O)C[C@H](O)[C@@H](NC(=O)OC(C)(C)C)C(C)C,0.288
3,CO[C@H]1O[C@H](CO)[C@@H](OC(=O)Nc2ccc(C#N)cc2)[C@H](OC(=O)c2cc3ccccc3[nH]2)[C@H]1OC(=O)c1cc2ccccc2[nH]1,0.484
4,CO[C@@H]1COC(=O)[C@@H]2CCCN2C(=O)[C@@H](C)COC(=O)[C@H](COCc2ccccc2)NC(=O)CC=C[C@H]1C,-0.799
5,COc1ccc(O[C@H]2C=C[C@@H](c3ccccc3)O[C@@H]2COC(=O)CCC(C)=NO[C@H](C)c2cn([C@@H]3COC[C@H]3O)nn2)cc1,5.66
6,CC(CCC(=O)OC[C@H]1O[C@H](C#Cc2ccccc2)C=C[C@@H]1Oc1ccc(C)cc1)=NO[C@@H](C)c1cn([C@H](CO)Cc2ccccc2)nn1,1.07
7,CO[C@H]1COC(=O)[C@H](C)COC(=O)CC=C[C@@H](C)[C@H](OC)COC(=O)CC=C[C@@H]1C,-0.474
8,CCc1cccc(NC(=O)O[C@H]2[C@H](OC(=O)Nc3ccc4c(c3)OCO4)[C@@H](OC(=O)Nc3ccc4c(c3)OCO4)[C@@H](OC)O[C@@H]2CO)c1,0.101
9,CCOC(=O)C[C@H]1[C@H](OC(=O)c2cc3ccccc3oc2=O)[C@@H](NC(=O)c2ccc3ccccc3n2)c2cc(OCCCO)ccc2N1C(=O)c1ccccc1,11.9 (active)
10,CCN1C(=O)[C@H]2[C@H]3[C@H](O)[C@H](O)CC(=NOCC=C(C)CCC=C(C)C)[C@H]3CC[C@H]2C1=O,-0.0223
11,O=C1[C@H]2[C@H]3[C@H](O)[C@H](O)CC(=NOCc4ccccc4)[C@@H]3CC[C@H]2C(=O)N1C1CCCCC1,0.519
12,CC(C)=CCCC(C)=CCON=C1[C@H]2CCn3c(=O)n(Cc4cc5c(cc4Cl)OCO5)c(=O)n3[C@H]2[C@H](O)[C@@H]2O[C@H]12,0.336
13,CCCNC(=O)OC[C@H]1O[C@H](CCON=C[C@@H](OC)[C@H](C)C=CCC(=O)OC)C=C[C@@H]1Oc1ccc(OC)cc1,3.46
14,COC(=O)[C@H](C)NC(=O)[C@@H](C)CO,-0.432
15,C=CCOC(=O)[C@H]1[C@@H]2C(=O)O[C@@H](c3ccccc3)[C@@H](c3ccccc3)N2[C@@H](c2ccc(OCCOC(=O)[C@H]3C[C@H]4C(=O)N5CCC[C@H]5C(=O)N4[C@H]3c3cccc(OCCO)c3)cc2)[C@]12C(=O)Nc1ccc(I)cc12,-0.134
16,CCCCC(=C=CC[C@H](O)c1ccccc1OCCO)C[C@H](O)COCc1ccccc1,3.27
17,COc1ccc(-c2ccc3c(n2)CCCN3CC(O)CN2CCCc3nc(C)c(C)cc32)cc1 (configuration not stated),-0.0779
18,C[C@H]1Cc2c(-c3ccccc3)nc3c(c2CO1)CN(CCOc1ccccc1)CC3,2.92
